Source: ChEMBL document CHEMBL3433997, “St. Jude Leishmania screening dataset” (2016)

Each compound was assayed against Hexose transporter 1 (Plasmodium falciparum) (UniProt O97467) (assay: ST_JUDE_LEISH: Cytotoxicity at 2uM final concentration against transgenic Leishmania Mexicana promastigotes LmPfHT that are glucose transport deficient and complemented with the Plasmodium falciparum hexose transporter. Activity is measured by DNA content using SYBR green in vitro).
Assay type: functional
Work on `CC(C)(C)c1ccc2[nH]c(-c3ccc(/C=C/C(=O)NC4CCN(Cc5ccccc5)CC4)cc3)nc2c1` yielded an inhibition of 10.5%. `CCN(CC)/C(=N/C(=N)NCc1cccc(Cl)c1)NCCCCCCN/C(=N\C(=N)NCc1cccc(Cl)c1)N(CC)CC` gave an inhibition of 4.83%. In the case of `O=C(O[C@H]1CN[C@H](C#Cc2cc3ncnc(Nc4ccc5c(ccn5S(=O)(=O)c5cccs5)c4)c3s2)C1)N1CCOCC1`, the inhibition is reported as 13.6%. Work on `CC(C)C[C@H](NC(=O)[C@H](Cc1ccccc1)N(C[C@H](Cc1ccccc1)NC(=O)OC(C)(C)C)C(=O)C(F)(F)F)C(=O)NC1CCN(Cc2ccccc2)CC1` yielded an inhibition of 5.7%. With `CS(=O)(=O)c1cccc(-c2cnc3[nH]cc(-c4ccc(C(=O)O)cc4)c3c2)c1` the inhibition was -0.81%. With `O=C(Nc1ccc(F)c(Cl)c1)NC1CCN(c2ccnc3cc(Cl)ccc23)C1` (stereo not drawn) the inhibition was 6.38%. For `COc1cccc(CCc2cccc(CNC(C)=O)c2)c1`, the inhibition was 4.65%. For `O=C(NCc1ccc(F)cc1)Nc1ccc(-c2cccc(-c3nc4cc(C(F)(F)F)ccc4[nH]3)c2)cc1`, the inhibition was 2.38%. Work on `CNC(=O)c1cc(S(=O)(=O)N2CCN(c3ccccn3)CC2)c(C)s1` yielded an inhibition of -1.2%. `CCCCCCN1CCC(CNCc2cccc([N+](=O)[O-])c2)CC1` gave an inhibition of 9.36%. In the case of `CC(=O)Nc1ccc(CN(Cc2ccc(F)cc2)Cc2cccc(Oc3ccccc3)c2)cc1`, the inhibition is reported as 1.73%. `CCOC(=O)c1c(NC(=O)c2ccccc2)sc2c(O)c(CNC3CCCCC3)ccc12` showed an inhibition of -0.58%. `CCN(CC)CCN(Cc1ccc(-c2ccc(C(F)(F)F)cc2)cc1)C(=O)Cn1c(CCc2c(F)ccc(F)c2F)nc(=O)c2ccccc21` showed an inhibition of 1.87%. With `CCCCc1ccc2[nH]c(NC(=O)OC)nc2c1` the inhibition was 7.79%. Work on `CNCCNCc1cccc(-c2ccc(-c3nc4cccc(C)c4[nH]3)cc2)c1` yielded an inhibition of -3.38%. `CCN(CC)C(C)(C)CN(Cc1ccc(-c2ccc(C(F)(F)F)cc2)cc1)C(=O)Cn1c(CCc2cccc(F)c2F)nc(=O)c2ccccc21` was tested, and the inhibition was 5.18%. Work on `O=C(NC1CCC(N2CCC(c3ccccc3C(F)(F)F)CC2)CC1)c1cc2ccccc2[nH]1` (stereo not drawn) yielded an inhibition of 5.68%. For `CC(C)OC(=O)c1ccccc1S(N)(=O)=O`, the inhibition was 12.7%. `COc1ccc2nccc([C@@H](O)CN3CCC(NC(=O)COc4nc(SCc5ccc(F)cc5)nc5c4CCC5)CC3)c2c1` gave an inhibition of 0.81%. `Cc1cccc(C)c1CNc1cccc(-c2nc(C)c(C)[nH]2)c1` showed an inhibition of 4.77%. With `CN(C)c1ccc(CN2CCC(CNC(=O)c3cc(-c4cccc(C(F)(F)F)c4)cs3)C2)cc1` (stereo not drawn) the inhibition was 1.34%. `COc1ccc(NC(=O)/C=C/c2ccccc2Cl)cc1OCCN1CCC(NCc2ccccc2)CC1` gave an inhibition of 2.49%. With `N#CCSc1nnc(-c2ccccc2)c2ccccc12` the inhibition was 9.44%. With `CCN(CC)CCN(Cc1ccc(-c2ccc(C(F)(F)F)cc2)cc1)C(=O)Cn1c(CCc2cccc(F)c2F)nc(=O)c2ccccc21` the inhibition was 0.95%. In the case of `O=C(NCCCCN1CCC(c2cccc3ccccc23)CC1)c1ccc(NC(=O)c2ccc(Cl)cc2)cc1`, the inhibition is reported as 0.25%. With `Cc1cc(C(=O)NC2CCN(Cc3ccccc3)CC2)ccc1-c1nc2cc(Cl)c(Cl)cc2[nH]1` the inhibition was -0.19%. In the case of `COc1ccc2ncc(Cl)c(CCN3CCC(NCc4ccc5c(n4)NC(=O)CO5)CC3)c2c1`, the inhibition is reported as 5.92%. For `CC1(C)N=C(N)N=C(N)N1c1ccc(Oc2ccccc2)cc1`, the inhibition was 1.71%. `Cc1cc(Nc2ccc(C)c(Cl)c2)n2nc(C(F)(F)F)nc2n1` gave an inhibition of 2.47%. `COc1cccc(OC)c1OCCCON1C(=N)N=C(N)NC1(C)C` was tested, and the inhibition was 1.49%. `CCN(CC)CCN(Cc1ccc(-c2ccc(C(F)(F)F)cc2)cc1)C(=O)Cn1c(CCc2cc(F)c(F)cc2F)nc(=O)c2ccccc21` showed an inhibition of 12.3%. `CC(CN1CCN(C)CC1)C(=O)Nc1ccc(-c2cccc(-c3nc4ccccc4[nH]3)c2)cc1` (stereo not drawn) showed an inhibition of 1.7%. In the case of `CC(C)CNC(=O)c1ccnc(-c2ccc(CNC3Cc4ccccc4C3)cc2)c1`, the inhibition is reported as -0.27%. In the case of `O=C(Nc1cc(Cl)cc(Cl)c1)c1cnn(-c2ccc(F)cc2)c1C1CCNCC1`, the inhibition is reported as -0.39%. Compound `Cc1cccc(C)c1OC(=O)C(C)C(O)C1(Sc2ccccc2)CCN(C)CC1` (stereo not drawn) has an inhibition of 3.78%. Work on `N=C1SC(=Cc2cn[nH]c2-c2ccc(F)cc2)C(=O)N1c1nccs1` yielded an inhibition of 2.1%. `CCC(NC[C@@H](O)[C@H](Cc1ccccc1)NC(=O)c1cc(C2CCCC2)cc(N2CCCC2=O)c1)c1cccc(Cl)c1` (stereo partly drawn) gave an inhibition of 2.04%. In the case of `CCOc1cc(C)c(C2CCN(CCCCNC(=O)c3ccc(NC(=O)c4ccc(Cl)cc4)cc3)CC2)cc1C`, the inhibition is reported as -0.72%. In the case of `C=Cc1c(C2CCN(CCCCNC(=O)c3ccc(-c4ccc(C#N)cc4)cc3)CC2)ccc2c1CCCC2`, the inhibition is reported as 4.14%.

Each compound was assayed against Glucose transporter (Leishmania mexicana) (UniProt O61059) (assay: ST_JUDE_LEISH: Cytotoxicity at 2uM final concentration against transgenic Leishmania Mexicana promastigotes LmGT2 that are glucose transport deficient and complemented with the L. Mexicana glucose transporter 2. Activity is measured by DNA content using SYBR green in vitro).
Assay type: functional
`CC(C)(C)c1ccc2[nH]c(-c3ccc(/C=C/C(=O)NC4CCN(Cc5ccccc5)CC4)cc3)nc2c1` gave an inhibition of 7.5%. For `CCN(CC)/C(=N/C(=N)NCc1cccc(Cl)c1)NCCCCCCN/C(=N\C(=N)NCc1cccc(Cl)c1)N(CC)CC`, the inhibition was 2.27%. For `O=C(O[C@H]1CN[C@H](C#Cc2cc3ncnc(Nc4ccc5c(ccn5S(=O)(=O)c5cccs5)c4)c3s2)C1)N1CCOCC1`, the inhibition was 10.6%. In the case of `CC(C)C[C@H](NC(=O)[C@H](Cc1ccccc1)N(C[C@H](Cc1ccccc1)NC(=O)OC(C)(C)C)C(=O)C(F)(F)F)C(=O)NC1CCN(Cc2ccccc2)CC1`, the inhibition is reported as 4.2%. Compound `CS(=O)(=O)c1cccc(-c2cnc3[nH]cc(-c4ccc(C(=O)O)cc4)c3c2)c1` has an inhibition of 1.75%. For `O=C(Nc1ccc(F)c(Cl)c1)NC1CCN(c2ccnc3cc(Cl)ccc23)C1` (stereo not drawn), the inhibition was 8.81%. Compound `COc1cccc(CCc2cccc(CNC(C)=O)c2)c1` has an inhibition of 5.68%. `O=C(NCc1ccc(F)cc1)Nc1ccc(-c2cccc(-c3nc4cc(C(F)(F)F)ccc4[nH]3)c2)cc1` showed an inhibition of -0.05%. `CNC(=O)c1cc(S(=O)(=O)N2CCN(c3ccccn3)CC2)c(C)s1` showed an inhibition of 1.44%. In the case of `CCCCCCN1CCC(CNCc2cccc([N+](=O)[O-])c2)CC1`, the inhibition is reported as 5.95%. `CC(=O)Nc1ccc(CN(Cc2ccc(F)cc2)Cc2cccc(Oc3ccccc3)c2)cc1` was tested, and the inhibition was 0.56%. For `CCOC(=O)c1c(NC(=O)c2ccccc2)sc2c(O)c(CNC3CCCCC3)ccc12`, the inhibition was -0.44%. `CCN(CC)CCN(Cc1ccc(-c2ccc(C(F)(F)F)cc2)cc1)C(=O)Cn1c(CCc2c(F)ccc(F)c2F)nc(=O)c2ccccc21` showed an inhibition of 1.43%. For `CCCCc1ccc2[nH]c(NC(=O)OC)nc2c1`, the inhibition was 9.56%. For `CNCCNCc1cccc(-c2ccc(-c3nc4cccc(C)c4[nH]3)cc2)c1`, the inhibition was 0.95%. `CCN(CC)C(C)(C)CN(Cc1ccc(-c2ccc(C(F)(F)F)cc2)cc1)C(=O)Cn1c(CCc2cccc(F)c2F)nc(=O)c2ccccc21` was tested, and the inhibition was 5.98%. `O=C(NC1CCC(N2CCC(c3ccccc3C(F)(F)F)CC2)CC1)c1cc2ccccc2[nH]1` (stereo not drawn) showed an inhibition of 31.2%. In the case of `CC(C)OC(=O)c1ccccc1S(N)(=O)=O`, the inhibition is reported as 7.97%. `COc1ccc2nccc([C@@H](O)CN3CCC(NC(=O)COc4nc(SCc5ccc(F)cc5)nc5c4CCC5)CC3)c2c1` was tested, and the inhibition was -3.16%. `Cc1cccc(C)c1CNc1cccc(-c2nc(C)c(C)[nH]2)c1` was tested, and the inhibition was 1.97%. In the case of `CN(C)c1ccc(CN2CCC(CNC(=O)c3cc(-c4cccc(C(F)(F)F)c4)cs3)C2)cc1` (stereo not drawn), the inhibition is reported as 1.72%. `COc1ccc(NC(=O)/C=C/c2ccccc2Cl)cc1OCCN1CCC(NCc2ccccc2)CC1` showed an inhibition of 0.75%. `N#CCSc1nnc(-c2ccccc2)c2ccccc12` was tested, and the inhibition was -0.1%. In the case of `CCN(CC)CCN(Cc1ccc(-c2ccc(C(F)(F)F)cc2)cc1)C(=O)Cn1c(CCc2cccc(F)c2F)nc(=O)c2ccccc21`, the inhibition is reported as 1.67%. `O=C(NCCCCN1CCC(c2cccc3ccccc23)CC1)c1ccc(NC(=O)c2ccc(Cl)cc2)cc1` gave an inhibition of 0.68%. Compound `Cc1cc(C(=O)NC2CCN(Cc3ccccc3)CC2)ccc1-c1nc2cc(Cl)c(Cl)cc2[nH]1` has an inhibition of 3.05%. In the case of `COc1ccc2ncc(Cl)c(CCN3CCC(NCc4ccc5c(n4)NC(=O)CO5)CC3)c2c1`, the inhibition is reported as 6.59%. Work on `CC1(C)N=C(N)N=C(N)N1c1ccc(Oc2ccccc2)cc1` yielded an inhibition of 2.8%. In the case of `Cc1cc(Nc2ccc(C)c(Cl)c2)n2nc(C(F)(F)F)nc2n1`, the inhibition is reported as 1.18%. In the case of `COc1cccc(OC)c1OCCCON1C(=N)N=C(N)NC1(C)C`, the inhibition is reported as 2.31%. With `CCN(CC)CCN(Cc1ccc(-c2ccc(C(F)(F)F)cc2)cc1)C(=O)Cn1c(CCc2cc(F)c(F)cc2F)nc(=O)c2ccccc21` the inhibition was 12.8%. With `CC(CN1CCN(C)CC1)C(=O)Nc1ccc(-c2cccc(-c3nc4ccccc4[nH]3)c2)cc1` (stereo not drawn) the inhibition was -0.2%. `CC(C)CNC(=O)c1ccnc(-c2ccc(CNC3Cc4ccccc4C3)cc2)c1` gave an inhibition of -1.63%. Compound `O=C(Nc1cc(Cl)cc(Cl)c1)c1cnn(-c2ccc(F)cc2)c1C1CCNCC1` has an inhibition of 1.72%. `Cc1cccc(C)c1OC(=O)C(C)C(O)C1(Sc2ccccc2)CCN(C)CC1` (stereo not drawn) gave an inhibition of 3.85%. `N=C1SC(=Cc2cn[nH]c2-c2ccc(F)cc2)C(=O)N1c1nccs1` gave an inhibition of 1.17%. `CCC(NC[C@@H](O)[C@H](Cc1ccccc1)NC(=O)c1cc(C2CCCC2)cc(N2CCCC2=O)c1)c1cccc(Cl)c1` (stereo partly drawn) was tested, and the inhibition was 4.65%. `CCOc1cc(C)c(C2CCN(CCCCNC(=O)c3ccc(NC(=O)c4ccc(Cl)cc4)cc3)CC2)cc1C` was tested, and the inhibition was -0.67%. `C=Cc1c(C2CCN(CCCCNC(=O)c3ccc(-c4ccc(C#N)cc4)cc3)CC2)ccc2c1CCCC2` showed an inhibition of 1.54%.
